# Assay results: the supplement of paper PMC8728848
# Only a selection was taken, and the strongest signals are over-represented in it overall.
# B1: GS7807P-bth-537-23-537 (Bacteroides thetaiotaomicron) (protein)
# chain: NYENINSNPYEAPDLSADGYALGSAMNNLAGCVVSPDVNTAQFTDCLLGGPLGGYFADSNAGFTETISNFNPKDDWSRVFLKSDKIIPTLYSNLTQVKLVSQNTNDPVPYAIAQVIKVAAMHRVTDAFGPIPYSQIGANGEIATPYDSQEVTYNTFFDELNAAIATLNENSNEQLVPTADYIYKGDVKKWIRFANSLKLRLAIRIAYANPVKAQQMAEEAVNPANGGVIESNADNATWNYFETSQNPIYVATRYNQVQTSDHGGVPCLTGGDTHAAADIICYMNGYKDNRREKFFTKSEWAGQDYVGMRRGIVIPELKTTGHKYSGVNIAPTSPLYWMNAAEVAFLRAEGQAVFNFSMGGTAESFYNQGIRLSFEQWGADGVEDYLKDDVNKPTAYTDPAGTNTYQNALSNITIKWNDSADKEEKQERIIVQKWIANWQLGNEAWADFRRTGYPKLIPVKENKSGGVVDSEKGARRMPYPLDEFVSNKANVEYAIANYLHGADNMATDVWWASKK
# Experiments:
# Assay in all cases: glycan array binding signal (z-score within array); higher = stronger binding
# Details in all cases: glycan notation: IUPAC condensed, linker removed
# [1] = biological target: Fuc(a1-2)Gal(b1-3)GlcNAc(b1-3)Gal(b1-4)Glc
# Summary of the method: (§1)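 The binding signal is a Z-score computed within each array. Data were drawn from 3228 arrays in the Consortium for Functional Glycomics database, restricted to those with a known protein sequence. Scores were averaged over arrays of the same protein sequence at different concentrations or buffers, and over linkers, and negative values can be taken as non-binding.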
# [2] = biological target: Fuc(a1-2)Gal(b1-3)GlcNAc(b1-3)[Fuc(a1-2)Gal(b1-3)GlcNAc(b1-6)]GalNAc
# Summary of the method: as §1
# [3] = biological target: Fuc(a1-2)Gal(b1-4)GlcNAc(b1-2)[Fuc(a1-2)Gal(b1-4)GlcNAc(b1-4)]Man(a1-3)[Fuc(a1-2)Gal(b1-4)GlcNAc(b1-2)Man(a1-6)]Man(b1-4)GlcNAc(b1-4)GlcNAc
# Summary of the method: as §1
# Fuc(a1-2)Gal6S(b1-4)Glc = biological target: Fuc(a1-2)Gal6S(b1-4)Glc
# Summary of the method: as §1
# [4] = biological target: Fuc(a1-2)[Gal(a1-3)]Gal(b1-3)GlcNAc(b1-6)GalNAc
# Summary of the method: as §1
# [5] = biological target: Fuc(a1-2)[Gal(a1-4)]Gal(b1-4)GlcNAc
# Summary of the method: as §1
# [6] = biological target: Fuc(a1-2)[GalNAc(a1-3)]Gal(b1-4)GlcNAc(b1-2)Man(a1-3)[Fuc(a1-2)[GalNAc(a1-3)]Gal(b1-4)GlcNAc(b1-2)Man(a1-6)]Man(b1-4)GlcNAc(b1-4)GlcNAc
# Summary of the method: as §1
# [7] = biological target: Fuc(a1-3)[GalNAc(b1-4)]GlcNAc
# Summary of the method: as §1
# Gal(a1-3)Gal(b1-3)GlcNAc = biological target: Gal(a1-3)Gal(b1-3)GlcNAc
# Summary of the method: as §1
# [8] = biological target: Gal(a1-3)Gal(b1-3)GlcNAc(b1-2)Man
# Summary of the method: as §1
# [9] = biological target: Gal(b1-3)GalNAc(b1-4)Gal(b1-4)Glc
# Summary of the method: as §1
# [10] = biological target: Gal(b1-3)GlcNAc(a1-6)Gal(b1-4)GlcNAc
# Summary of the method: as §1
# Gal(b1-3)GlcNAc(b1-2)Man = biological target: Gal(b1-3)GlcNAc(b1-2)Man
# Summary of the method: as §1
# [11] = biological target: Gal(b1-3)GlcNAc(b1-2)Man(a1-3)[Gal(b1-3)GlcNAc(b1-2)Man(a1-6)]Man(b1-4)GlcNAc(b1-4)[Fuc(a1-6)]GlcNAc
# Summary of the method: as §1
# [12] = biological target: Gal(b1-3)GlcNAc(b1-6)GalNAc
# Summary of the method: as §1
# [13] = biological target: Gal(b1-3)[Fuc(a1-4)]GlcNAc(b1-3)Gal(b1-3)[Fuc(a1-4)]GlcNAc
# Summary of the method: as §1
# [14] = biological target: Gal(b1-4)GlcNAc(b1-2)Man(a1-3)[GlcNAc(b1-2)Man(a1-6)]Man(b1-4)GlcNAc(b1-4)GlcNAc
# Summary of the method: as §1
# [15] = biological target: Gal(b1-4)GlcNAc(b1-2)[Gal(b1-4)GlcNAc(b1-6)]Man(a1-6)[Gal(b1-4)GlcNAc(b1-2)Man(a1-3)]Man(b1-4)GlcNAc(b1-4)[Fuc(a1-6)]GlcNAc
# Summary of the method: as §1
# [16] = biological target: Gal(b1-4)GlcNAc(b1-2)[Gal(b1-4)GlcNAc(b1-6)]Man(a1-6)[GlcNAc(b1-4)][Gal(b1-4)GlcNAc(b1-2)Man(a1-3)]Man(b1-4)GlcNAc(b1-4)GlcNAc
# Summary of the method: as §1
# [17] = biological target: Gal(b1-4)GlcNAc(b1-3)Gal(b1-4)GlcNAc(b1-3)Gal(b1-4)GlcNAc(b1-3)Gal(b1-4)GlcNAc(b1-3)Gal(b1-4)GlcNAc(b1-3)Gal(b1-4)GlcNAc(b1-2)Man(a1-3)[Gal(b1-4)GlcNAc(b1-3)Gal(b1-4)GlcNAc(b1-3)Gal(b1-4)GlcNAc(b1-3)Gal(b1-4)GlcNAc(b1-3)Gal(b1-4)GlcNAc(b1-3)Gal(b1-4)GlcNAc(b1-2)Man(a1-6)]Man(b1-4)GlcNAc(b1-4)GlcNAc
# Summary of the method: as §1
# [18] = biological target: Gal(b1-4)GlcNAc(b1-3)[Fuc(a1-3)GlcNAc(b1-6)]Gal(b1-4)Glc
# Summary of the method: as §1
# Gal3S6S(b1-4)GlcNAc = biological target: Gal3S6S(b1-4)GlcNAc
# Summary of the method: as §1
# Gal4S(b1-4)GlcNAc = biological target: Gal4S(b1-4)GlcNAc
# Summary of the method: as §1
# Gal6S(b1-4)Glc6S = biological target: Gal6S(b1-4)Glc6S
# Summary of the method: as §1
# Gal6S(b1-4)GlcNAc = biological target: Gal6S(b1-4)GlcNAc
# Summary of the method: as §1
# Gal6S(b1-4)GlcNAc6S = biological target: Gal6S(b1-4)GlcNAc6S
# Summary of the method: as §1
# [19] = biological target: GalNAc(b1-3)Gal(a1-4)Gal(b1-4)GlcNAc
# Summary of the method: as §1
# [20] = biological target: GlcNAc(a1-4)Gal(b1-4)GalNAc
# Summary of the method: as §1
# [21] = biological target: GlcNAc(b1-2)Man(a1-3)[GlcNAc(b1-2)Man(a1-6)]Man(b1-4)GlcNAc(b1-4)GlcNAc
# Summary of the method: as §1
# [22] = biological target: GlcNAc(b1-2)[GlcNAc(b1-4)]Man(a1-3)[GlcNAc(b1-4)][GlcNAc(b1-2)Man(a1-6)]Man(b1-4)GlcNAc(b1-4)GlcNAc
# Summary of the method: as §1
binder,measurement,setting,value
B1,glycan array binding signal (z-score),[1],-0.288
same,glycan array binding signal (z-score),[2],5.33
same,glycan array binding signal (z-score),[3],-0.271
same,glycan array binding signal (z-score),Fuc(a1-2)Gal6S(b1-4)Glc,0.294
same,glycan array binding signal (z-score),[4],2.94
same,glycan array binding signal (z-score),[5],-0.331
same,glycan array binding signal (z-score),[6],3.7
same,glycan array binding signal (z-score),[7],0.192
same,glycan array binding signal (z-score),Gal(a1-3)Gal(b1-3)GlcNAc,0.94
same,glycan array binding signal (z-score),[8],1.1
same,glycan array binding signal (z-score),[9],0.496
same,glycan array binding signal (z-score),[10],-0.173
same,glycan array binding signal (z-score),Gal(b1-3)GlcNAc(b1-2)Man,-0.221
same,glycan array binding signal (z-score),[11],2.17
same,glycan array binding signal (z-score),[12],1.42
same,glycan array binding signal (z-score),[13],-0.304
same,glycan array binding signal (z-score),[14],-0.348
same,glycan array binding signal (z-score),[15],-0.271
same,glycan array binding signal (z-score),[16],2.06
same,glycan array binding signal (z-score),[17],2.28
same,glycan array binding signal (z-score),[18],-0.071
same,glycan array binding signal (z-score),Gal3S6S(b1-4)GlcNAc,0.325
same,glycan array binding signal (z-score),Gal4S(b1-4)GlcNAc,-0.373
same,glycan array binding signal (z-score),Gal6S(b1-4)Glc6S,2.21
same,glycan array binding signal (z-score),Gal6S(b1-4)GlcNAc,0.037
same,glycan array binding signal (z-score),Gal6S(b1-4)GlcNAc6S,2.01
same,glycan array binding signal (z-score),[19],0.36
same,glycan array binding signal (z-score),[20],-0.138
same,glycan array binding signal (z-score),[21],-0.374
same,glycan array binding signal (z-score),[22],-0.39
